{"source": "the supplement of paper PMC10121225", "note": "Where a name gives a salt, the structure may show the parent alone.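 Note: immunostained co-cultures imaged by high-content microscopy, Z-score per plate against mean and SD of 0.1% DMSO wells, compounds added on differentiation day 18, analysed day 21.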", "data": [{"system": "hN + hpA co-culture (H1 iNGN2 human neurons + human primary astrocytes)", "test": "presynaptic density (SYNAPSIN1 puncta per MAP2 neurite area), Z-score vs DMSO controls; higher = more presynaptic puncta (synapse-promoting)", "details": "3 µM; 72 h", "values": [{"smiles": "C#CCN[C@@H]1CCc2ccccc21", "note": "[Rasagiline Mesylate]", "presynaptic density (Z-score)": 0.0894}, {"smiles": "CC(=O)Nc1nc2c(Oc3cc(-c4ccc(C(F)(F)F)cc4)ncn3)cccc2s1", "presynaptic density (Z-score)": 0.208}, {"smiles": "CN1CC(=O)N2[C@H](c3ccc4c(c3)OCO4)c3[nH]c4ccccc4c3C[C@@H]2C1=O", "note": "[Tadalafil]", "presynaptic density (Z-score)": -0.533}, {"smiles": "N#CC1(c2ccc(NC(=O)c3cccnc3NCc3ccncc3)cc2)CCCC1", "note": "[Apatinib]", "presynaptic density (Z-score)": -1.31}, {"smiles": "NC(=O)c1ccc(I)c([N+](=O)[O-])c1", "presynaptic density (Z-score)": -1.09}, {"smiles": "CC1=C(C(=O)Nc2cc3cn[nH]c3cc2F)C(c2ccc(C(F)(F)F)cc2)CC(=O)N1", "note": "(centres undefined)", "presynaptic density (Z-score)": 1.88}, {"smiles": "OC(CNCC(O)C1CCc2cc(F)ccc2O1)C1CCc2cc(F)ccc2O1", "note": "(centres undefined) [Nebivolol]", "presynaptic density (Z-score)": -0.196}, {"smiles": "c1ccc(CC2=NCCN2)cc1", "note": "[Tolazoline HCl]", "presynaptic density (Z-score)": -0.161}, {"smiles": "O=C(O)/C=C/c1ccc(Cn2ccnc2)cc1", "note": "[Ozagrel]", "presynaptic density (Z-score)": -0.554}, {"smiles": "CCOC(=O)[C@H](CCc1ccccc1)N[C@@H](C)C(=O)N1C(=O)N(C)C[C@H]1C(=O)O", "note": "[Imidapril HCl]", "presynaptic density (Z-score)": -0.0695}, {"smiles": "C=C[C@@]1(C)CC(=O)[C@]2(O)[C@@]3(C)[C@@H](O)CCC(C)(C)[C@@H]3[C@H](O)[C@H](OC(C)=O)[C@@]2(C)O1", "note": "[Forskolin]", "presynaptic density (Z-score)": 0.455}, {"smiles": "O=C(Nc1cccnc1)N1CCC(Cc2cccc(Oc3ccc(C(F)(F)F)cn3)c2)CC1", "presynaptic density (Z-score)": -1.87}, {"smiles": "Cc1cc(OCCCS(C)(=O)=O)cc(C)c1-c1cccc(COc2ccc3c(c2)OC[C@H]3CC(=O)O)c1", "presynaptic density (Z-score)": -0.294}, {"smiles": "COc1cc(Nc2c(C#N)cnc3cc(OCCCN4CCN(C)CC4)c(OC)cc23)c(Cl)cc1Cl", "note": "[Bosutinib (SKI 606)]", "presynaptic density (Z-score)": -1.36}, {"smiles": "CC(NC(=O)C(O)c1cc(F)cc(F)c1)C(=O)NC1C(=O)N(C)c2ccccc2-c2ccccc21", "note": "(centres undefined)", "presynaptic density (Z-score)": 0.0312}, {"smiles": "Cc1ccc(NC(=O)c2ccc(CN3CCN(C)CC3)cc2)cc1Nc1nccc(-c2cccnc2)n1", "note": "[Gleevec (Imatinib)]", "presynaptic density (Z-score)": -0.283}, {"smiles": "COc1cc2c(cc1Cc1cccc(Cl)c1F)c(=O)c(C(=O)O)cn2[C@H](CO)C(C)C", "note": "[Elvitegravir (GS-9137]", "presynaptic density (Z-score)": 0.597}, {"smiles": "CCCCc1nc(Cl)c(CO)n1Cc1ccc(-c2ccccc2-c2nnn[nH]2)cc1", "note": "[Losartan Potassium (DuP 753)]", "presynaptic density (Z-score)": 0.806}, {"smiles": "CC1=C(/C=C/C(C)=C/C=C/C(C)=C\\C(=O)O)C(C)(C)CCC1", "note": "[Isotretinoin]", "presynaptic density (Z-score)": -2.56}, {"smiles": "CN(C)CCCCC(=O)Nc1ccc(NC(=S)NC(=O)c2ccc(C(C)(C)C)cc2)cc1", "note": "[Tenovin-6]", "presynaptic density (Z-score)": -0.671}, {"smiles": "O=C(Nc1cc(C(F)(F)F)cc(C(F)(F)F)c1)c1cc(Cl)ccc1O", "presynaptic density (Z-score)": -3.05}, {"smiles": "COc1ccc2[nH]c([S@@+]([O-])Cc3ncc(C)c(OC)c3C)nc2c1", "note": "[Esomeprazole Sodium]", "presynaptic density (Z-score)": 0.0968}, {"smiles": "O=C(Nc1ccccc1Br)N[C@@H]1CCN(c2ccc(C(F)(F)F)cn2)C1", "presynaptic density (Z-score)": -1.47}, {"smiles": "O=C(Nc1ccccc1)c1cc([N+](=O)[O-])ccc1Cl", "presynaptic density (Z-score)": -0.00538}, {"smiles": "CC(C)(Cc1ccc2ccccc2c1)NC[C@@H](O)COc1cccc(Cl)c1C#N", "presynaptic density (Z-score)": -2.26}, {"smiles": "Cc1cccc(CC(=O)N2CCc3c2ccc(-c2cn(C)c4ncnc(N)c24)c3F)n1", "presynaptic density (Z-score)": -0.752}, {"smiles": "O=C(O)/C=C/c1ccc(Cn2ccnc2)cc1", "note": "[Ozagrel HCl]", "presynaptic density (Z-score)": -0.679}, {"smiles": "CC(C)CCN1c2nc(Nc3cc(F)c(O)c(F)c3)ncc2N(C)C(=O)C1C", "note": "(centres undefined)", "presynaptic density (Z-score)": 2.11}, {"smiles": "COc1ccccc1OCCNCC(O)COc1cccc2[nH]c3ccccc3c12", "note": "(centres undefined)", "presynaptic density (Z-score)": -1.2}, {"smiles": "CCc1cncnc1N1CCN(Cc2nc3ccc(C(F)(F)F)cc3[nH]2)CC1", "presynaptic density (Z-score)": -0.739}, {"smiles": "CC(C)(C)c1cc(NC(=O)Nc2ccc(-c3cn4c(n3)sc3cc(OCCN5CCOCC5)ccc34)cc2)no1", "note": "[AC220 (Quizartinib]", "presynaptic density (Z-score)": 0.214}, {"smiles": "CCC(=O)NCC[C@@H]1CCc2ccc3c(c21)CCO3", "presynaptic density (Z-score)": -1.53}, {"smiles": "CC(C)NC[C@@H](C(=O)N1CCN(c2ncnc3c2[C@H](C)C[C@H]3O)CC1)c1ccc(Cl)cc1", "presynaptic density (Z-score)": -0.322}, {"smiles": "Cc1c(Cl)cccc1Nc1ccccc1C(=O)O", "note": "[Tolfenamic acid]", "presynaptic density (Z-score)": -0.187}, {"smiles": "Cc1cnc(-c2cc(N3CCN(C(=O)CCS(C)(=O)=O)CC3)ncc2Cl)c(C)c1", "presynaptic density (Z-score)": -1.22}, {"smiles": "O=c1ncccn1[C@@H]1O[C@H](CO)[C@@H](O)[C@H]1O", "note": "[Zebularine]", "presynaptic density (Z-score)": -0.579}, {"smiles": "COc1cc2c(N3CCN(C(=O)Nc4ccc(OC(C)C)cc4)CC3)ncnc2cc1OCCCN1CCCCC1", "presynaptic density (Z-score)": -0.158}, {"smiles": "CC(C)N(CCCNC(=O)Nc1ccc(C(C)(C)C)cc1)C[C@H]1O[C@@H](n2cc(Br)c3c(N)ncnc32)[C@H](O)[C@@H]1O", "presynaptic density (Z-score)": -0.407}, {"smiles": "NC(=O)c1ccc(-c2nc(-c3ccc4c(c3)OCO4)c(-c3ccccn3)[nH]2)cc1", "presynaptic density (Z-score)": 0.232}]}]}
